Screens (PubChem)
TDP1 inh: qHTS Assay for Inhibitors of Tyrosyl-DNA Phosphodiesterase (TDP1); recombinant TDP1, AlphaScreen DNA substrate cleavage; Potency, µM (series often up to 130 µM), actives largely listed as inhibitors; 350,000 tested, 0.28% active; AID 485290, 2010; also: nearly all actives have a fitted effect of over 40% in size
Target sequence (Q9NUW8 whole entry, looked up): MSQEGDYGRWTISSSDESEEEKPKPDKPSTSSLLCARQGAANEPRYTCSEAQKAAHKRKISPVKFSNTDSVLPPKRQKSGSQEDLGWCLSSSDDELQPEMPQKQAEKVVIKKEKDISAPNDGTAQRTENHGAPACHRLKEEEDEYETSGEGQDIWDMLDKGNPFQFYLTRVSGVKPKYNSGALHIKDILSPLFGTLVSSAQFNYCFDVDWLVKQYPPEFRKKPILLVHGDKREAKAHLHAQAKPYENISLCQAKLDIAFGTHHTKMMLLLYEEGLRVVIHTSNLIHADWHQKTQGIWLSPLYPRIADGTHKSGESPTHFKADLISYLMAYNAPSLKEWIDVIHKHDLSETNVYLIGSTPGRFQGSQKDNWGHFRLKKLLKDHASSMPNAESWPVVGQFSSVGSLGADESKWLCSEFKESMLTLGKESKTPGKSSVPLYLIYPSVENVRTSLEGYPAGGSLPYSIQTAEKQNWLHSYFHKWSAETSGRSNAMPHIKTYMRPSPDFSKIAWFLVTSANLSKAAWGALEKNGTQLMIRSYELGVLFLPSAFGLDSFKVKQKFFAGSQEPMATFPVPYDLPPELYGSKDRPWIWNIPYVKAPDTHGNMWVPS
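E. coli-derived human Tdp1, 1 nM final. Cpd preinc 15 min RT; substrate 15 nM final, 5 min RT; AS bead mix 10 ug/ml final, 10 min RT. Signal loss = tyrosine-FITC cleavage. No-enzyme wells = max signal.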
IL1B secr inh: qHTS for Inhibitors of Inflammasome Signaling: IL-1-beta AlphaLISA Primary Screen; activity change, % at 57.5 µM; THP-1 LPS/ATP IL-1B secretion, AlphaLISA, 16 h; stronger effect = lower value; 360,000 tested, 4.7% active; in the data active = activity change below about -50%; inconclusive = mostly about -30% to -49%
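THP-1 cells pretreated 1 hr with compounds (up to 57.5 uM final), then stimulated with LPS (250 ng/mL final) plus ATP (1.25 mM final); secreted IL-1B measured by AlphaLISA after 16 hr, decreased signal indicating inhibition.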
TDP1 cell noCPT: qHTS for Inhibitors of human tyrosyl-DNA phosphodiesterase 1 (TDP1): qHTS in cells in absence of CPT. DT40 Tdp1-/- hTDP1 cells, no CPT, ATP luminescence, 48 h. Potency, µM (titrated, usually from 46.2 µM), usual class: inhibitors. 420,000 tested, 15% active. AID 686978, 2013; also: nearly all actives have a fitted effect of over 55% in size
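Cells were dispensed at 400 per well, compounds added by pin tool, plates incubated ≥48 hr at 37 °C, then CellTiter-Glo added for 30 min at room temperature before luminescence reading. Line: DT40 Tdp1-/- complemented with hTDP1; camptothecin omitted.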
Giardia kill: Small Molecules that selectively kill Giardia lamblia: qHTS. Giardia lamblia trophozoite viability. activity change, % at 7.66 µM, hits read low. 340,000 tested, 0.15% active. AID 540267, 2011; in the data active = activity change below about -80%; inconclusive = between about -30% and that limit;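 also: parasites exposed to compound for two days anaerobically before the ATP read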
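Media and compound were dispensed first, then trophozoites at 100 cells/well; plates sat 48 hrs at 37 deg C without oxygen before ATP luminescence reagent was added and read after 15-30 min at room temperature.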
ELG1 repair inh: qHTS screen for small molecules that inhibit ELG1-dependent DNA repair in human embryonic kidney (HEK293T) cells expressing luciferase-tagged ELG1 | 330,000 tested, 2.3% active | HEK293T ELG1-luciferase reporter, luminescence, 16 h; DNA damage induced by 5-fluorouridine | Potency, µM (top dose mostly 46.1 µM), actives largely listed as inhibitors; also: nearly all actives have a fitted effect of over 55% in size
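Luminescence from the luciferase reporter, measured 30 min after ONE-Glo reagent at room temperature, was the read-out. Beforehand, 2,000 cells per well were exposed for 16 hr at 37 °C to 5-fluorouridine together with compound or vehicle.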
DT40 TDP1 CPT: qHTS for Inhibitors of human tyrosyl-DNA phosphodiesterase 1 (TDP1): qHTS in cells in presence of CPT; chicken DT40 Tdp1-/-;hTDP1 cells + 20 nM CPT, ATP luminescence, 48 h; Potency, µM (titrated, usually from 46.2 µM), hits mostly inhibitors; AID 686979, 2013; 420,000 tested, 12% active; also: nearly all actives have a fitted effect of over 55% in size
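Chicken DT40 Tdp1-/- cells complemented with human TDP1, 400 cells/well, exposed to compounds plus 20 nM camptothecin for at least 48 h at 37 C; viability read as ATP content by CellTiter-Glo luminescence.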
Of the large screens only hits and unclear results are named; the others gave an inactive call. Sampled rows, rich in hits. Any-hit rate of the full collection: about 19%. Unless noted, calls follow the shape of the dose curve; as a rule, active = well fitted curve in the direction sought with a large enough effect; inconclusive = small, poorly fitted or top-dose-only effect, or another doubt; inactive = no such curve, though single readings can be large; an effect the other way counts as inactive or inconclusive.

Cc1c(C(=O)NCCC2=CCCCC2)oc2ccc(S(=O)(=O)N3CCOCC3)cc12	IL1B secr inh inconclusive, TDP1 cell noCPT 21µM, ELG1 repair inh 16µM, DT40 TDP1 CPT inconclusive
O=C(CSCc1nc2cccnc2n1C1CCCCC1)NCc1cccc(Br)c1	TDP1 cell noCPT 21µM, DT40 TDP1 CPT 16µM (no result: IL1B secr inh, Giardia kill, ELG1 repair inh)
CC1(c2cccc(Br)c2)NC(=O)N(CC(=O)NC2CCCCC2)C1=O (centres undefined)	none
CC(=O)Nc1nc(-c2ccc3c(c2)CC(C)N3C(=O)C2CC2)c(C)s1 (centres undefined)	TDP1 cell noCPT 2.06µM, ELG1 repair inh 8.2µM, DT40 TDP1 CPT 1.16µM (no result: TDP1 inh)
Cc1nc2ncnn2c(N2CCN(C(c3ccccc3)c3ccccc3)CC2)c1C	TDP1 cell noCPT 13µM, DT40 TDP1 CPT 20.6µM (no result: ELG1 repair inh)
COc1ccc(C(=O)Nc2ccc(S(=O)(=O)N3CCc4ccccc43)cc2)cc1	TDP1 cell noCPT 23.1µM, DT40 TDP1 CPT 25.9µM (no result: TDP1 inh, ELG1 repair inh)
Cc1ccc(NC(=S)NCCSc2ccc(Cl)cc2)c(C)c1	TDP1 cell noCPT inconclusive, DT40 TDP1 CPT inconclusive
O=C(CCc1c[nH]c2ccccc12)NCCc1ccccc1	none
N[C@H](Cn1ccc(=O)n(Cc2ccccc2C(=O)O)c1=O)C(=O)O	none (no result: IL1B secr inh, Giardia kill, ELG1 repair inh)
COc1ccc(NC(=O)c2cc(-c3ccc(F)cc3C)n[nH]2)cc1OC	IL1B secr inh inconclusive, TDP1 cell noCPT inconclusive (no result: TDP1 inh, Giardia kill, ELG1 repair inh)
O=C(O)CC/C(=N\Nc1ccc(S(=O)(=O)N2CCCC2)cc1[N+](=O)[O-])c1cccs1	ELG1 repair inh 21µM
Cc1ccc(C(=O)C(C)Oc2cccc(NC(=O)c3ccco3)c2)cc1 (centres undefined)	TDP1 cell noCPT 26µM, ELG1 repair inh inconclusive, DT40 TDP1 CPT inconclusive
Cc1ccc2c(c1)cc(CN(Cc1ccc3c(c1)OCO3)S(=O)(=O)c1ccccc1)c1nnnn12	TDP1 cell noCPT 20.6µM, ELG1 repair inh inconclusive, DT40 TDP1 CPT inconclusive
CC(NCC(O)COc1ccccc1)C1COc2ccccc2O1 (centres undefined)	none (no result: TDP1 inh)
OC(COc1ccc(CNCCc2ccc(C(F)(F)F)cc2)cc1)CN1CCCCC1 (centres undefined)	TDP1 cell noCPT 5.8µM, ELG1 repair inh inconclusive, DT40 TDP1 CPT 4.6µM
COc1ccc2c(CNCc3ccc(C)o3)c(C(=O)O)n(Cc3ccccc3)c2c1	TDP1 cell noCPT inconclusive (no result: IL1B secr inh, Giardia kill, ELG1 repair inh)
C=CCn1c(=O)[nH]c2cc(C(=O)N3CCN(c4cccc(Cl)c4)CC3)ccc2c1=O	TDP1 cell noCPT 7.31µM, ELG1 repair inh inconclusive, DT40 TDP1 CPT 9.2µM
COc1cccc(C2C(C#N)=C(N)Oc3cc(N)ccc32)c1OC (centres undefined)	none
CCc1ccc2c(c1)c(=O)c(C(=O)c1ccccc1)cn2CC(=O)Nc1ccc(C)c(Cl)c1	TDP1 cell noCPT 12µM, DT40 TDP1 CPT 21µM (no result: IL1B secr inh, Giardia kill, ELG1 repair inh)
Cc1ccc2c(C)c(C(=O)N3CCN(c4ncccn4)CC3)oc2c1C	TDP1 cell noCPT 16µM, DT40 TDP1 CPT 21µM
CC1CCN(CCCNC(=O)c2cc3c(=O)n(C)c4ccccc4c3n2C)CC1	IL1B secr inh -66, TDP1 cell noCPT 33µM, ELG1 repair inh inconclusive, DT40 TDP1 CPT 23µM
COc1ccc(-c2ccoc2)cc1C1C2C=CCC(C)C2C(=O)N1Cc1ccccc1 (centres undefined)	none (no result: IL1B secr inh, TDP1 cell noCPT, ELG1 repair inh, DT40 TDP1 CPT)
Cc1ccc(C(=O)/C=C/Nc2cccc(O)c2)cc1	TDP1 cell noCPT inconclusive, ELG1 repair inh inconclusive, DT40 TDP1 CPT inconclusive
Cc1cc2c(=O)n(C)c(SCC(=O)Nc3cccc(O)c3)nc2s1	DT40 TDP1 CPT inconclusive (no result: TDP1 inh)
Cc1ccc2[nH]c(=O)c(CNS(=O)(=O)c3ccccc3)c(-c3ccccc3)c2c1	TDP1 cell noCPT 18.4µM, ELG1 repair inh inconclusive, DT40 TDP1 CPT inconclusive
Cc1ccc(C(c2cc(Cl)c3cccnc3c2O)N2CCN(C)CC2)cc1 (centres undefined)	TDP1 cell noCPT inconclusive, ELG1 repair inh 16.4µM, DT40 TDP1 CPT inconclusive (no result: TDP1 inh)
COc1ccccc1C(=O)NCC[N+](C)(C)C	none (no result: TDP1 inh, Giardia kill, ELG1 repair inh)
O=S(=O)(Nc1ccccc1N1CCCC1)c1ccccc1C(F)(F)F	TDP1 cell noCPT 20.6µM, DT40 TDP1 CPT 20.6µM (no result: TDP1 inh, Giardia kill, ELG1 repair inh)
O=C(NCC1CC1)c1cc2c(c(-c3cccc(-c4ccccc4F)c3)n1)[C@@H](CCO)N(C(=O)CC1CC1)C2	IL1B secr inh -59, TDP1 cell noCPT inconclusive, DT40 TDP1 CPT 21µM (no result: TDP1 inh, Giardia kill, ELG1 repair inh)
O=C1C(=O)N(C2CCN(C(=O)c3ccc(Cl)cc3)CC2)CCN1Cc1ccc(F)cc1	TDP1 cell noCPT inconclusive (no result: IL1B secr inh, Giardia kill, ELG1 repair inh)
Clc1ccc(CNCc2cccs2)c(Cl)c1	DT40 TDP1 CPT inconclusive
Cn1ncc2c(=S)[nH]c(=S)[nH]c21	TDP1 cell noCPT inconclusive, DT40 TDP1 CPT inconclusive (no result: TDP1 inh, Giardia kill, ELG1 repair inh)
CCOC(=O)c1c(N2C(=O)C3C4C=CC(O4)C3C2=O)sc2c1CCCC2 (centres undefined)	TDP1 cell noCPT 16.4µM, DT40 TDP1 CPT 8.2µM (no result: ELG1 repair inh)
Cn1ncc(Cl)c1C(=O)Nc1ccc(CN2CCCCC2)cc1	none
O=C(N/N=C/c1ccc([N+](=O)[O-])o1)c1sc2ccccc2c1Cl	IL1B secr inh -78.0, TDP1 cell noCPT 25.9µM, Giardia kill -94.9, ELG1 repair inh inconclusive, DT40 TDP1 CPT 23.1µM (no result: TDP1 inh)
Cn1cc(S(=O)(=O)N2CCc3ccccc32)cc1C(=O)NC(C)(C)C	TDP1 cell noCPT 2.59µM, ELG1 repair inh inconclusive, DT40 TDP1 CPT 3.26µM (no result: TDP1 inh)
